# According to paper PMC4336329 (PLoS ONE, 2015):
# Screen size: about 310,000 compounds; about 2,200 (0.71%) showed an effect of 50% or more. Effects have a minus sign here. Many of the other results were omitted from the sample, so strong results are more common in it than they were.
# Target: human ether-à-go-go-related gene (hERG) potassium channel (human, UniProt Q12809)
# Test: primary screen, population patch clamp on CHO cells stably expressing hERG; higher = less effect of the substance
# Chain of human ether-à-go-go-related gene (hERG) potassium channel (Q12809 whole entry, looked up): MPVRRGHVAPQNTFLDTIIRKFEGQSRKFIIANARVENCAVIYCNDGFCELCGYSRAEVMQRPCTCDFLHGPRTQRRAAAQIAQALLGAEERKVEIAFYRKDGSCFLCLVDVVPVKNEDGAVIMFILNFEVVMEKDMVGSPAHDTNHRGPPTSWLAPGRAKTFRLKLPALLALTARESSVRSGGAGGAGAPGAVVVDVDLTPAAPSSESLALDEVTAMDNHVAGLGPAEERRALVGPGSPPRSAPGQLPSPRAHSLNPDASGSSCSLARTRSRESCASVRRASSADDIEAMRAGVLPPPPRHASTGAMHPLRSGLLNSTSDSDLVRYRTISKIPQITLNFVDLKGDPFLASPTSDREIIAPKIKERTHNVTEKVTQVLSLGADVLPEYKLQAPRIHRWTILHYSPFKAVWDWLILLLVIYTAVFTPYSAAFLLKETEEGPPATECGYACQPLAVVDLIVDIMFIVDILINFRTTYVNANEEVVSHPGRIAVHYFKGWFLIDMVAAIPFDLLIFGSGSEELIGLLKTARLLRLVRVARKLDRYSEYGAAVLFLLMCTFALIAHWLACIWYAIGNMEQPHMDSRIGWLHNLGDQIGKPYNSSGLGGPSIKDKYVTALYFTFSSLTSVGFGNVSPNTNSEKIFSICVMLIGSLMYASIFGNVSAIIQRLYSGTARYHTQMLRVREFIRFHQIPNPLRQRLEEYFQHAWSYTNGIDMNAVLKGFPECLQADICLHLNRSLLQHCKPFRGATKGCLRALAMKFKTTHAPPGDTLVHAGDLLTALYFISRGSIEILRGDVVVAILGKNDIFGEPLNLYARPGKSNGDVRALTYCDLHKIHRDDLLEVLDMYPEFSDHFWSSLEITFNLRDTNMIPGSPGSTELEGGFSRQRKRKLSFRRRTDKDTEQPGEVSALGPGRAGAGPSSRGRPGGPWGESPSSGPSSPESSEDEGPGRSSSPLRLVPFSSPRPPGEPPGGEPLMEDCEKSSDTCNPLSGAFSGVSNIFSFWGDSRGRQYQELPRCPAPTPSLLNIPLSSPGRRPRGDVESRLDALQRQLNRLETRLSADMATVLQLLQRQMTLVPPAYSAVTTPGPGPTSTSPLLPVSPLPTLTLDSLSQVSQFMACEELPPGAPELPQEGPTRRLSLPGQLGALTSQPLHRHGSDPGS
row,Compound,"hERG current change (%, negative = inhibition) at 1uM"
1,CNC(=S)NC1CC2CCCC(C1)N2Cc1ccc(C)cc1 (centres unmarked),-4.5%
2,O=C(CCn1nnc2ccccc2c1=O)N[C@@H](Cc1c[nH]c2ccccc12)C(=O)O,11.6%
3,CCOC(=O)C1(CCOc2ccccc2)CCN(Cc2cc(OC)cc(OC)c2)CC1,-61.5%
4,CCCn1nc2ccccc2c1P(=O)(N1CCOCC1)N1CCOCC1,-0.888%
5,COc1ccc(-c2[nH]ncc2CN2CCC(C(=O)c3ccc(F)cc3)CC2)cc1,-70.5%
6,Cc1cc(NC(=O)CCC(=O)N(c2cccnc2)C(C(=O)NC2CCCC2)c2ccccc2F)no1 (centres unmarked),8.56%
7,COc1ccc(-n2nnnc2SCC(=O)c2ccc(O)c(O)c2)cc1,1.49%
8,COc1cc(NC(=O)CN(C)C2CCCCC2)c(C)cc1[N+](=O)[O-],6.09%
9,Br.CCCCCCn1c2c(c(=N)c3c1CCC3)CCC2,-54%
10,CCOC(=O)c1ccc(NS(=O)(=O)c2ccc3oc(=O)[nH]c3c2)cc1,7.04%
11,CC1CC(C)CN(c2cc(=O)n(Cc3ccc(F)cc3)c(=O)[nH]2)C1 (centres unmarked),17.9%
12,O=C(COc1ccccc1Cl)N1CCCC(N2CCN(c3ccc(F)cc3)CC2)C1 (centres unmarked),-19.5%
13,COc1ccc(CCNC(=O)c2cc3c(=O)n4ccccc4nc3n(Cc3ccco3)c2=N)cc1OC,-74.3%
14,Cc1nc(CCl)cc(=O)[nH]1,4.26%
15,CC(C)Cn1c(SCC(=O)N(C)C2CCS(=O)(=O)C2)nc2cc(Cl)ccc2c1=O (centres unmarked),4.62%
16,Cn1c(CSCc2ccccc2Cl)nnc1SCC(=O)Nc1nccs1,2.67%
17,CCN(CCNC(=O)CCCn1nc(C)n2c(cc3sccc32)c1=O)c1ccccc1,-1.14%
18,O=C(NC1CCN(Cc2ccc(F)cc2)CC1)c1ccccc1,-15.9%
19,COc1ccc(CC2(CO)CCN(Cc3cccnc3)CC2)cc1,1.4%
20,Cc1occc1-c1nnc(SCC(=O)NCc2cccs2)n1-c1ccc(F)cc1,-14%
21,COCCn1c(SCC(=O)N2CC(=O)Nc3ccccc32)nc2ccccc2c1=O,-3.74%

row,Compound,"hERG current change (%, negative = inhibition) at 1uM"
1,COc1cc(C(CCN2CCCCC2)c2c(OC)cc(OC)c3c(C)cc(=O)oc23)cc(OC)c1OC (centres unmarked),-96.3%
2,O=C(NCCN1CCOCC1)c1cc2cc(Br)ccc2oc1=O,0.63%
3,O=C(NCc1ccco1)/C(=C/c1ccc([N+](=O)[O-])cc1)NC(=O)c1ccco1,-50.4%
4,O=C(O)CCCN1C(=O)NC2NC(=O)NC21 (centres unmarked),10.2%
5,O=C(c1ccc2c(c1)OCO2)C1CCCN(Cc2cn[nH]c2-c2ccccc2)C1 (centres unmarked),-67.3%
6,CCN(CC)CCNc1nc2c(c(=O)[nH]c(=O)n2C)n1CC(O)COc1ccc(Cl)cc1Cl (centres unmarked),-66.1%
7,COc1cc(C(C)=O)ccc1OCCN1CCC(Cc2ccccc2)CC1.O=C(O)C(=O)O,-93.3%
8,COc1cccc(Cn2c(NCC(C)C)nc3c2c(=O)n(C)c(=O)n3C)c1,-7.04%
9,CC(=O)c1c(C(C)=O)c(C)n(C(c2ccccc2)c2ccccc2)c1C,-4.36%
10,COc1ccccc1N1CCN(C(=O)c2cc(=O)c3cc(C)ccc3o2)CC1,-8.99%
11,Cc1cc(NC(=O)CCC(=O)N(Cc2cccnc2)C(C(=O)NC(C)(C)C)c2ccccc2Cl)no1 (centres unmarked),14.7%
12,COc1cc2cc(CN(CCN3CCCC3)C(=O)Nc3ccc(F)cc3)c(=O)[nH]c2cc1OC,3.06%
13,Cn1c(NCCc2ccccc2)cc(=O)n(C)c1=O,11.8%
14,COc1cc(C(=O)Nc2ccc3nc4n(c(=O)c3c2)CCCCC4)cc(OC)c1OC,-1.94%
15,CC(=O)NC(c1ccco1)c1ccc2cccnc2c1O (centres unmarked),-3.48%
16,COc1ccc(CNC(=O)C2(CC3CC(c4ccccc4)=NO3)CCN(C(=O)Cc3ccc(F)cc3)CC2)cc1 (centres unmarked),12.8%
17,O=C(CCS(=O)(=O)Cc1ccccc1)N1CCc2ccccc2C1,8.69%
18,COc1ccccc1CC(=O)NCCCc1ccccc1,11.2%
19,Cc1cc(S(=O)(=O)Nc2ccc(C(=O)NCC3(N(C)C)CCCCC3)cc2)ccc1F,-7.71%
20,O=[N+]([O-])/C(C(Cl)=C(Cl)Cl)=C(\Sc1ccccc1)N1CCCCC1,-3.16%
21,N#Cc1ncc(-c2ccc3c(c2)OCCOCCOCCOCCOCCO3)nc1C#N,-84.8%

row,Compound,"hERG current change (%, negative = inhibition) at 1uM"
1,Cc1ccc(OCC(=O)Nc2ccc3c(c2)nc(CCN2CCC(C)CC2)n3C)cc1,-53.3%
2,CCCCN1C2=NC(c3ccccc3)CN2c2ccccc21.Cl (centres unmarked),-50.5%
3,CCOc1cccc(CN2CCC(n3nccc3NC(=O)CCCc3ccccc3)CC2)c1,9.19%
4,O=C(NCCN1CCN(C(=O)c2ccc(F)cc2)CC1)c1ccc(F)cc1,-32%
5,COc1ccc2c(CCNC(=O)c3ccc([N+](=O)[O-])cc3)c[nH]c2c1,12.8%
6,COC(=O)c1ccc(/C=N/OCC(=O)NCc2ccc(F)cc2)cc1,3.32%
7,COc1cccc(CC2(CO)CCCN(Cc3ccc(C)s3)C2)c1 (centres unmarked),-10.6%
8,CC(=O)Nc1ccc(S(=O)(=O)NCCC(=O)OCC(=O)c2ccccc2)cc1,6.41%
9,Cn1c(N)c(C(=O)COC(=O)CSc2ccc(Cl)cc2)c(=O)n(C)c1=O,-2.13%
10,COc1ccc(-c2coc3c(CN4CCCCC4C)c(O)ccc3c2=O)cc1 (centres unmarked),7.15%
11,C/C(=N/NC(=O)c1ccc(O)cc1)c1cccc([N+](=O)[O-])c1,9.78%
12,COc1ccc(C(=O)NCCc2cccc(Cl)c2)cc1OC1CCN(C(C)=O)CC1,-6.31%
13,CCOc1ccccc1NC(=O)C(c1ccccc1)N1CCN(CC(=O)N2CCOCC2)CC1 (centres unmarked),-79.7%
14,CCC(=O)c1ccc(OCC(O)CNCc2ccc(F)cc2)cc1 (centres unmarked),-12.8%
15,CCOc1cc(NC(=S)NCCCN2CCOCC2)c(OCC)cc1NC(=O)c1ccccc1,16.1%
16,COc1ccccc1N1CCN(CCCOc2ccc(F)cc2)CC1,-60.3%
17,CCOCc1c(C(=O)NCc2ccccc2CN2CCCC2)oc2ccccc12,-60.1%
18,COc1ccc(C(=O)NC2CC2)cc1OC1CCN(Cc2cnn(C)c2C)CC1,-2%
19,Cc1cc(C)nc(N2CCC(C(=O)NC3CCCCCC3)CC2)n1,0.0346%
20,O=C(Nc1ccc(F)cc1)C1CC2CCC1C2 (centres unmarked),12.7%
21,COc1cc(C(=O)N[C@@H](C)C(=O)N2CCC3(CC2)NCCc2[nH]cnc23)cc(OC)c1OC,15.3%

row,Compound,"hERG current change (%, negative = inhibition) at 1uM"
1,COc1ccc(Cc2noc(CN3CCCN(C4Cc5ccccc5C4)CC3)n2)cc1OC,-44.4%
2,COc1cccc(N2CCN(C(=O)c3nc4nc(C)cc(C)n4n3)CC2)c1,8.37%
3,Cc1ccc(CCN2CC(C(=O)NCCCN3CCOCC3)CC2=O)cc1 (centres unmarked),16.5%
4,COC(=O)CNC(=O)CN1c2cccc3cccc(c23)S1(=O)=O,-12.4%
5,Br.CCn1c(=N)n(CC(=O)c2ccc(OC)cc2)c2ccccc21,-0.629%
6,O=C(CSCc1ccccc1)N/N=C/c1cc2c(cc1Br)OCO2,8.61%
7,COCCn1c(SCC(=O)N2CCC(C)CC2)nc2ccccc2c1=O,-57.9%
8,CCOc1ccc(NC(=O)CN2CCN(CC(=O)Nc3ccc(C(=O)OC)cc3)CC2)cc1,-48%
9,CCn1nccc1C(=O)Nc1nc2ccccc2n1CCN1CCCCC1,-11.2%
10,COc1cc(S(=O)(=O)Nc2ncn[nH]2)ccc1Cl,13.5%
11,Cc1ccc(Cc2ccc(C(=O)NNC(N)=S)o2)cc1,3.74%
12,CCOC(=O)C1CCCN(Cc2nc(N)nc(Nc3ccccc3OC)n2)C1 (centres unmarked),-53.2%
13,CCOC(=O)C(C)n1cnc2c1c(=O)[nH]c(=O)n2C (centres unmarked),8.76%
14,OC[C@H]1O[C@@H](Oc2ccc3cc(Br)ccc3c2)[C@H](O)[C@@H](O)[C@H]1O,4.75%
15,COc1cccc(CNC(=O)c2cc(C3CC3)nc3c2cnn3C(C)C)c1,-0.644%
16,C[C@]1(C(=O)NCCc2c[nH]c3ccccc23)C=C[C@@H](Cc2ccccc2)N1C(=O)c1ccccc1,7.98%
17,Cc1ccc(NC(=S)N(CCC(C)C)C(C)c2ccncc2)c(Cl)c1 (centres unmarked),10.9%
18,COC(=O)[C@@H](NC(=O)c1ccccc1)[C@@H](C)O,5.85%
19,O=C(c1nn(Cc2ccccc2)c(=O)c2ccccc12)N1CCN(C/C=C/c2ccccc2)CC1,-38.3%
20,CCOC(=O)N1CCN(CC(=O)Nc2ccc([N+](=O)[O-])cc2C(=O)Nc2ccccc2F)CC1,-5.13%
